Compound activity from PubChem.
A selection: hits, their analogues and other compounds. The true share with any hit is near 7.6%.
Cy5 interf NS3h: Cy5 fluorescence quenchers or enhancers, artefact control for HCV NS3 helicase inhibitor project, biochemical, ChemBridge library, Cy5 readout; fluorescence interference ratio at 100 µM; hit rate 6% among 16,000; Cy5-dT15 DNA with NS3h, fluorescence interference; actives lie on both sides; signal over control mean, under 1 quenches;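 active = compound fluorescence over control fluorescence at most 0.8, a quencher, or at least a set upper limit, an enhancer; inactive = ratio between 0.8 and the set upper limit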
NS3h inh CB: HCV NS3 helicase inhibitors, primary screen, biochemical, fluorescence polarization, ChemBridge library; AID 687043, 2013; hit rate 1.6% among 16,000; Hepatitis C virus NS3 helicase; inhibition, % at 100 µM; NS3h Cy5-dT15 DNA binding;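 active = inhibition above the average over every tested compound plus 3 SD, cut at about 40% in these data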
A number is an active result; . = inactive.

SMILES	Cy5 interf NS3h	NS3h inh CB
CC1CCN(C(=O)c2ccccc2)CC1	0.677	.
O=C(COc1ccccc1)Nc1ccc([N+](=O)[O-])cc1	.	.
O=C1NC(=O)N(c2ccccc2)C(=O)/C1=C\c1cccc(OCc2ccccc2F)c1	.	.
O=C1N/C(=N\N=C/c2ccccc2O)SC1Cc1ccccc1 (stereo not drawn)	.	.
O=C1NC(=O)/C(=C/c2ccc(OC(=O)c3ccccc3I)cc2)S1	.	.
O=S(=O)(c1ccc2c(c1)C(=NO)c1cc(S(=O)(=O)N3CCCC3)ccc1-2)N1CCCC1	.	.
O=C(Nc1ccc(-c2ccc(NC(=O)c3ccccc3)cc2)cc1)c1ccccc1	.	.
O=C(NCCO)C1COc2ccccc2O1 (stereo not drawn)	.	.
CCOc1ccc(NC(=S)NC(=O)c2ccc(OC)cc2)c([N+](=O)[O-])c1	.	.
COCCCNC(=O)c1ccc(I)cc1	.	.
O=C(N/N=C\c1ccc[nH]1)c1ccccc1[N+](=O)[O-]	0.67	.
O=C(Nc1cccc(O)c1)/C(=C/c1cccc([N+](=O)[O-])c1)NC(=O)c1ccccc1	.	.
CCN(CC)c1ccc(/C=C2/SC(=S)N(CNc3cccc(C)c3)C2=O)cc1	0.65	.
COc1ccc(N(CC(=O)Nc2ccc(Cl)cc2C)S(=O)(=O)c2ccc(C)c([N+](=O)[O-])c2)cc1	0.68	.
COc1ccc(C(=O)Oc2cccc(C(=S)N3CCOCC3)c2)cc1	.	.
CCOc1ccc(C2=C/C(=C/c3ccc(OC)cc3)C(=O)O2)cc1	.	.
Cc1ccccc1C(=O)NN=C1CCCC1	.	.
Cc1ccc(SCCNC(=O)CN(c2cccc(Cl)c2)S(=O)(=O)c2ccccc2)cc1	.	.
CC(=O)C(C(=O)c1ccccc1)C1(O)C(=O)Nc2ccccc21 (stereo not drawn)	0.787	.
COc1ccc(/C=C2\C(=O)N(c3nc(-c4ccc(C)cc4)cs3)N=C2C)cc1	0.698	.
O=C(NC(NC(=S)Nc1cccc(Br)c1)C(Cl)(Cl)Cl)c1ccccc1F (stereo not drawn)	.	.
O=C(O/N=C(\c1ccccc1)c1ccncc1)c1ccc(Br)cc1	0.66	.
O=C(CO/N=C\c1ccccc1)N=Nc1c(O)[nH]c2ccc(Br)cc12	0.778	.
O=C(Nc1ccc(C(=O)O)cc1)/C(=C/c1cccc([N+](=O)[O-])c1)NC(=O)c1ccccc1	.	.
COc1ccc(-c2nnc(Nc3ccc(C)cc3)c3ccccc23)cc1	.	.
SMILES	Cy5 interf NS3h	NS3h inh CB
CCc1ccc(NC(=S)NC(=O)/C=C/c2ccccc2)cc1	.	49
Cc1ccc(-n2nc3ccc(NC(=O)COc4ccccc4[N+](=O)[O-])cc3n2)cc1Cl	.	.
CC(=O)Nc1ccc(NC(=O)c2ccc(N3C(=O)c4ccc(C(=O)Nc5ccc(NC(C)=O)cc5)cc4C3=O)cc2)cc1	0.77	.
O=C(Cn1cnc([N+](=O)[O-])n1)Nc1ccc(F)cc1F	0.76	.
CCOC(=O)CSc1nc(C)c(Cl)c(=O)[nH]1	.	.
O=C(Nc1ccc(F)cc1)c1ccc(-c2ccccc2)cc1	.	.
COc1cccc(N2C(=O)C(=Cc3ccc(OC)cc3OC)C(=O)NC2=S)c1	.	.
Cc1cccc(NC(=O)CSc2nsc(SCC(=O)Nc3cccc(C)c3)n2)c1	.	.
O=C(Oc1cccc2ccccc12)c1ccc(Cl)cc1Cl	0.64	.
COc1cccc(CN2CCN(Cc3ccc(Br)cc3)CC2)c1OC	.	.
COc1ccc2c(c1)OCC/C2=N/OC(=O)c1ccc(C)cc1	.	.
O=C(Nc1ccc(OC(F)(F)F)cc1)c1cc2n(n1)C(C(F)(F)F)CC(c1cccs1)N2 (stereo not drawn)	0.71	.
CCOc1ccccc1NC(=O)CN(c1ccc(C)cc1)S(=O)(=O)c1ccc(F)cc1	.	.
COc1ccc(C(O)(CNCc2ccccc2)c2ccc(Br)cc2)cc1 (stereo not drawn)	0.73	.
Cc1ccc(-c2nnc(Nc3ccc4c(c3)ncn4C)c3ccccc23)cc1	.	.
CCN1C(=O)/C(=C\c2cccc(C)c2)SC1=S	.	.
Cc1ccc(OCCOCCOc2ccc(Br)cc2/C=C2/SC(=S)NC2=O)cc1	.	.
O=[N+]([O-])c1ccc(Cl)c(/C=N\N2CCN(Cc3ccccc3Cl)CC2)c1	.	.
CCOC(=O)N(Cc1ccccc1)C(C(=O)O)C(C(=O)O)N(Cc1ccccc1)C(=O)OCC (stereo not drawn)	.	.
O=Cc1ccc(/C=C2/SC(=S)N(Cc3ccccc3)C2=O)cc1	0.72	.
Cc1cc(C)cc(NC(=O)c2ccc(F)cc2)c1	.	.
CCCCOC(=O)c1ccc(NC(C)=O)cc1	0.68	.
Cc1cccc(NC(=O)C(=O)NCc2ccccc2Cl)c1C	0.78	.
O=C1NC(=S)N(c2ccccc2)C(=O)/C1=C/c1ccc(-c2cccc(Cl)c2Cl)o1	.	.
COc1ccc(NC(=O)C(=O)NCc2ccncc2)cc1Cl	.	.
SMILES	Cy5 interf NS3h	NS3h inh CB
COC(=O)c1ccc(OCC(O)CN(C)C)cc1 (stereo not drawn)	0.76	.
O=C(Nc1ccc(Br)cn1)C(c1ccccc1)c1ccccc1	.	.
COc1ccc(CC(=O)Nc2ccc(C)c(NC(=O)c3ccccc3)c2)cc1OC	.	.
CCOC(=O)c1nc2nc(-c3cccs3)cc(C(F)(F)F)n2n1	0.753	.
O=C(c1ccccc1O)N1N=C(c2ccc(Br)cc2)CC1(O)C(F)(F)F (stereo not drawn)	.	.
CS(=O)(=O)N1CCN(C(=O)COc2ccccc2)CC1	.	.
O=C1CC(c2ccccc2)CC2=C1C(c1ccc([N+](=O)[O-])cc1)Nc1ccc(C(=O)c3ccccc3)cc1N2 (stereo not drawn)	.	.
CC1CCCN(C(=O)c2ccc(Cl)cc2)C1 (stereo not drawn)	.	.
O=C(Nc1ccc(-c2cnc(-c3ccc(NC(=O)c4ccccc4Cl)cc3)nc2)cc1)c1ccccc1Cl	0.72	.
Cc1ccc(OCCOc2cccc(/C=C3/SC(=S)N(C)C3=O)c2)cc1C	.	.
CC1CCN(S(=O)(=O)c2ccc(NC(=O)c3ccc([N+](=O)[O-])cc3)cc2)CC1	.	.
O=C(COc1ccc([N+](=O)[O-])cc1)Nc1cccc2ccccc12	.	.
O=C(c1cccc2c(Br)cccc12)N1CCN(c2ccc([N+](=O)[O-])cc2)CC1	.	.
O=C(Nc1ccccc1)C(=O)Nc1ccc(F)cc1	.	.
Cc1cc(/C=C2\C(=O)NC(=S)N(c3ccccc3)C2=O)c(C)n1-c1ccccc1	.	.
CCOc1cc(C(=O)Nc2ccc(F)cc2)cc(OCC)c1OCC	0.705	.
CCOc1cc(/C=C2/SC(=S)N(C)C2=O)ccc1OCc1ccccc1Cl	1.2	.
Cc1ccc(C(=O)O/N=C(/N)c2ccccn2)cc1[N+](=O)[O-]	.	.
CC(=O)CC(=O)Nc1ccc(Br)cc1	.	.
O=C1C2C3C=CC(C3)C2C(=O)N1c1cccc(-c2nc3ccccc3c(=O)o2)c1 (stereo not drawn)	0.76	.
